Screening data as filed in PubChem.
Compounds with a hit are over-represented: about 21% of the library has one in this group of screens.
Pf growth 48h: Primary qHTS for delayed death inhibitors of the malarial parasite plastid, 48 hour incubation. AID 504832, 2011. 310,000 compounds, 5.9% hits. Potency, µM (top dose mostly 28.7 µM), for inactives: at the top dose activity change, negative = inhibition, hits mostly inhibitors. P. falciparum luciferase growth in erythrocytes, 48 h; active = well fitted inhibition curve with a large enough effect; inconclusive = small, poorly fitted or top-dose-only effect, or another doubt; inactive = no such curve, though single readings can be large or run the other way; note: potency is the fitted concentration of half-maximal effect; % is set by controls: 0 for no effect and ±100 for the full control effect
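Parasite viability was followed by luminescence of a genomically integrated firefly luciferase. Cultures held 0.1% parasitemia at 2% hematocrit (final), incubated under 5% CO2 at 37 C.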
Pf growth 96h: Primary qHTS for delayed death inhibitors of the malarial parasite plastid, 96 hour incubation. P. falciparum luciferase reporter growth, 96 h. Potency, µM (titrated, usually from 28.7 µM), inactives show at the top dose activity change, negative = inhibition, hits mostly inhibitors. 320,000 compounds, 6.9% hits. AID 504834, 2011; active = well fitted inhibition curve with a large enough effect; inconclusive = small, poorly fitted or top-dose-only effect, or another doubt; inactive = no such curve, though single readings can be large or run the other way; note: potency is the fitted concentration of half-maximal effect; % is set by controls: 0 for no effect and ±100 for the full control effect
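Luminescence readout: decreased luciferase signal marks inhibited growth of reporter-expressing P. falciparum in infected red cells (2% hematocrit, 0.05% parasitemia final), exposed to compound two generations (96 h, 37 C, 5% CO2).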
NS1 inh: qHTS Assay for Inhibitors of Influenza NS1 Protein Function | 270,000 compounds, 0.4% hits | Potency, µM (top dose mostly 46.1 µM), without a hit: at the top dose activity, positive = more growth | AID 2326, 2010; note: potency is the fitted concentration of half-maximal effect; actives are rising curves; nearly all actives have a fitted effect of over 50% in size
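Growth recovery, yeast-based: influenza A NS1 expressed in S. cerevisiae causes slow growth, and suppressors are detected by OD600. The parent strain without NS1 is used as positive control.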
Shiga toxin inh: A qHTS for Small Molecule Inhibitors of Shiga Toxin | Vero cells, Shiga toxin protein synthesis inhibition reporter | inhibition, % at 38.7 µM | 290,000 compounds, 9.2% hits | AID 2315, 2010; in the data active = inhibition mostly above about 28%, no sharp cut-off; inactive = mostly below about 43%; note: 0% is about no effect
SARS PLP yeast: qHTS of Yeast-based Assay for SARS-CoV PLP. 330,000 compounds, 0.19% hits. Potency, µM (doses to about 32.9 µM), for inactives: top-dose activity, positive = growth rescue, actives largely listed as activators. S. cerevisiae expressing SARS-CoV PLpro, growth rescue; note: potency is the fitted concentration of half-maximal effect; 0% is about no effect; nearly all actives have a fitted effect of over 55% in size
CHX counter: Cycloheximide Counterscreen for Small Molecule Inhibitors of Shiga Toxin; cell reporter, cycloheximide protein synthesis inhibition counterscreen; max response, %; 300,000 compounds, 12% hits; AID 2314, 2010; in the data active = max response mostly above about 13%, no sharp cut-off; inactive = mostly below about 14%; note: read at 38.3 µM for the half of the compounds with a filed dose; 0% is about no effect
Starred values were filed as active, the others as inactive; [ ] = remark or other dose. Unless noted, calls come from the whole dose curve.

O=C(Nc1nc(-c2cccnc2)cs1)c1ccccc1[N+](=O)[O-] was read as Pf growth 48h inconclusive, Pf growth 96h -13.9%, NS1 inh 3.4%, Shiga toxin inh 14.8, SARS PLP yeast 2.7% and CHX counter -0.6.
For CCN(CC)C(=O)Cn1nc(-c2ccccc2O)nc1SCC(=O)Nc1ccc(OC)cc1 the results were Pf growth 48h inconclusive, Pf growth 96h 9.2%, NS1 inh -0.3%, Shiga toxin inh -9.6, SARS PLP yeast -0.8% and CHX counter 10.0.
`COc1ccc(NC(=O)Cc2ccccc2)cc1` gave Pf growth 48h 105.3%, Pf growth 96h inconclusive, NS1 inh -0.3%, Shiga toxin inh 38.3*, SARS PLP yeast -8.3% and CHX counter 30.1*.
Screening C#CCOCCOCCOCCNc1nc(N2CCN(C(=O)[C@H](CCC(=O)O)n3cc([C@@H](N)CO)nn3)CC2)nc(N2CCN(C(=O)[C@H](CCC(=O)O)n3cc([C@@H](N)CCSC)nn3)CC2)n1 returned SARS PLP yeast -2.5%.
Screening Cc1cccc(NCc2cc(Cl)ccc2O)n1 returned Pf growth 48h 6.57µM*, Pf growth 96h -13.8%, NS1 inh 0.5%, Shiga toxin inh -2.3, SARS PLP yeast -5.6% and CHX counter 11.7.
For CCOC(=O)c1cc2c(s1)-c1c(C)cccc1OC2 the results were Pf growth 96h inconclusive, NS1 inh -59.1%, Shiga toxin inh 168.3*, SARS PLP yeast -6.6% and CHX counter 50.7*.
Cc1ccc(C2(c3ccccc3)NC(=O)N(CC(=O)NC3CCCCC3)C2=O)cc1C (configuration not stated) was read as Pf growth 48h inconclusive, Pf growth 96h inconclusive and SARS PLP yeast 0.0%.
For Cc1cccc(C(=O)Nc2nc(C)c(C(=O)Nc3ccc4c(c3)CCC4)s2)c1 the results were Pf growth 48h 173.8%, Pf growth 96h 131.3%, NS1 inh -0.7%, Shiga toxin inh 13.6, SARS PLP yeast -6.1% and CHX counter 16.5*.
C=C(C)C(=O)OCC(O)COc1ccc(C(C)(C)c2ccc(OCC(O)COC(=O)C(=C)C)cc2)cc1 (configuration not stated) was read as Pf growth 48h inconclusive, Pf growth 96h inconclusive and SARS PLP yeast -3.3%.
Screening COc1cc(OC)cc(C(=O)Nc2sc3c(c2C(N)=O)CCC3)c1 returned Pf growth 48h 48.1%, Pf growth 96h 46.4%, NS1 inh 1.4%, Shiga toxin inh 18.1, SARS PLP yeast 8.5% and CHX counter 10.0.
COc1ccc(OCc2nnc(SCC(=O)c3c(N)n(C)c(=O)n(C)c3=O)n2-c2ccccc2F)cc1 was read as Pf growth 48h inconclusive, Pf growth 96h inconclusive, NS1 inh 1.7%, Shiga toxin inh 10.6, SARS PLP yeast 1.1% and CHX counter -2.0.
Screening CC(OC(=O)Cc1c[nH]c2ccccc12)C(=O)Nc1ccccc1[N+](=O)[O-] (configuration not stated) returned Pf growth 48h 28.0%, Pf growth 96h 11.9% and SARS PLP yeast -1.0%.
`COc1cc2ncnc(NCc3cccc(F)c3F)c2cc1OC` gave Pf growth 96h inconclusive, NS1 inh -0.1%, Shiga toxin inh -1.2, SARS PLP yeast -2.2% and CHX counter -5.3.
For O=C(NCCc1c[nH]c2ccccc12)c1ccc(S(=O)(=O)NCc2ccco2)cc1 the results were Pf growth 48h -9.6%, Pf growth 96h 0.0%, NS1 inh 3.9%, Shiga toxin inh -2.6, SARS PLP yeast -3.0% and CHX counter 16.1*.
Screening O=c1c2ccccc2c(-c2ccc(Cl)cc2)nn1-c1ccccc1 returned Pf growth 48h 3.29µM*, Pf growth 96h inconclusive, NS1 inh 5.8%, Shiga toxin inh -8.9, SARS PLP yeast -6.7% and CHX counter -0.6.
COc1ccc(Br)cc1C(=O)Nc1ccc(C(=O)O)cc1 was read as Pf growth 48h -1.0%, Pf growth 96h 29.5%, NS1 inh -30.5%, Shiga toxin inh 14.1, SARS PLP yeast -1.0% and CHX counter -3.8.
`CCCc1cc(=O)n2nc(N3CCC(C(=O)N4CCN(c5ccc(OC)cc5)CC4)CC3)sc2n1` gave Pf growth 48h -29.5%, Pf growth 96h -12.0%, NS1 inh -10.2%, Shiga toxin inh -3.7, SARS PLP yeast 1.6% and CHX counter 0.4.
For CCN(CC)c1ccc(NC(=O)COc2ccccc2C)cc1S(=O)(=O)Nc1ccccc1OC the results were Pf growth 48h 9.28µM*, Pf growth 96h inconclusive, NS1 inh 9.3%, Shiga toxin inh -13.8, SARS PLP yeast 6.7% and CHX counter -1.0.
Screening CCN1CCC(N2CCN(c3ccc(Cl)cc3)CC2)CC1 returned Pf growth 48h -0.5%, Pf growth 96h 24.3%, NS1 inh 2.0%, Shiga toxin inh -4.2, SARS PLP yeast 7.5% and CHX counter 1.0.
Screening CC1=C(/C=C/C(C)=C/C=C/C(C)=C/CO)C(C)(C)CCC1 returned Pf growth 48h inconclusive and Pf growth 96h 10.7µM*.
COC(=O)c1ccc(C(=O)OC)c(NC(=O)Nc2ccc3c(c2)OCO3)c1 was read as Pf growth 48h 34.4%, NS1 inh -8.7%, Shiga toxin inh 61.7*, SARS PLP yeast -0.7% and CHX counter 24.6*.
For CC(C)Cc1cc(C(=O)Nc2sc3c(c2C#N)CCC3)no1 the results were Pf growth 96h inconclusive, NS1 inh -12.6%, Shiga toxin inh -8.6, SARS PLP yeast -7.7% and CHX counter -0.3.
Screening CCOc1ccc(S(=O)(=O)n2cc(F)c(=O)[nH]c2=O)cc1[N+](=O)[O-] returned Pf growth 48h -15.6%, Pf growth 96h inconclusive, NS1 inh -32.2%, Shiga toxin inh 3.0, SARS PLP yeast -51.9% and CHX counter -7.9.
Cn1c(=O)c(=O)n(C)c2cc(S(=O)(=O)N3CCN(C4CCCCC4)CC3)ccc21 was read as Pf growth 96h 8.28µM*, NS1 inh 5.2%, Shiga toxin inh 9.2, SARS PLP yeast 5.0% and CHX counter -4.1.
`COc1ccc([C@H]2CC(=O)C=C(c3ccc(OC)cc3OC)C2)cc1` gave Pf growth 48h 14.4%, Pf growth 96h -26.3% and SARS PLP yeast 0.0%.
For Cc1cc(C(=O)Nc2ccc(N3CCOCC3)c(Cl)c2)c(C)o1 the results were Pf growth 48h 92.7%, Pf growth 96h 52.6%, NS1 inh -6.9%, Shiga toxin inh 41.7*, SARS PLP yeast -0.9% and CHX counter 33.7*.
COc1ccc(N(CC(=O)NC2CCCC2)C(=O)c2ccc(N3CCCCC3)nc2)cc1 was read as Pf growth 48h 9.28µM*, Pf growth 96h inconclusive, NS1 inh -20.1%, Shiga toxin inh 29.6, SARS PLP yeast -4.8% and CHX counter -6.6.
Screening CC(NC(=O)C1CCCN(C(=O)N(C)C)C1)c1ccccc1 (configuration not stated) returned Pf growth 48h 6.7%, NS1 inh 0.2%, Shiga toxin inh 4.1, SARS PLP yeast -1.6% and CHX counter -3.3.
Cc1cccc(C)c1Nc1nnc(SCc2cn3cccc(C)c3n2)s1 was read as Pf growth 48h inconclusive, Pf growth 96h 10.4µM*, NS1 inh -12.4%, Shiga toxin inh -28.7, SARS PLP yeast -9.8% and CHX counter -1.4.
O=C(Nc1cccc(OC(=O)c2ccco2)c1)c1ccco1 was read as Pf growth 48h 20.4%, NS1 inh -19.4%, Shiga toxin inh 41.7, SARS PLP yeast -0.4% and CHX counter 15.3.
